Structures are written as SMILES. Several values for one entry are separate records, joined by “and”; a condition that tells them apart may be missing. Equal entries are not always repeated. The panel holds about 83,000 compounds, 20% with a hit somewhere; the sample as a whole holds those more often.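 Step 1: grow cells in 96-well plates. Step 2: add test compound at a single concentration. Step 3: incubate 48 h. Step 4: record percent growth.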 Activity calls are given as the source filed them. The calls were made as follows: active = growth percent below 10; inactive = the rest.

In this assay the test system is MDA-MB-468 breast. As to the kind of experiment: NCI-60 one-dose screen, 48 h (100 = growth as untreated, 0 = no growth, -100 = all killed). As to conditions: 10 µM unless noted.
As for `O=C(Cn1nnc2ccccc21)N/N=C/c1ccccc1F`, the growth was 90.8% (inactive).

For `COc1cc(C2CC(c3ccc(Cl)cc3)=NN2C(C)=O)ccc1Oc1nc2c(c(=O)n(C)c(=O)n2C)n1C` (stereo not given), the growth was 76.6% (inactive).

Take `O=C1/C(=C/c2ccc(O)cc2)Cc2ccc(Cl)cc21`: the growth was 65% (inactive).

As for `CC[C@H](CC[C@@H](C)[C@H]1CC[C@H]2[C@@H]3CC=C4C[C@@H](O)CC[C@]4(C)[C@H]3CC[C@]12C)C(C)C`, the growth was 98.7% (inactive) and 91.8% (inactive).

Regarding `C[C@@H]1C(=O)N(C[C@@H](Cc2ccccc2)NC(=O)OCc2ccccc2)[C@]1(Cc1ccccc1)C(=O)OCc1ccccc1`, the growth was 26.1% (inactive).

`Cc1nc2c(nnn2-c2ccccc2)c2nc(-c3ccc(Cl)cc3)oc(=O)c12`: the growth is 106% (inactive).

Turning to `OC(CNC1CCCC1)Cn1c2ccccc2c2ccccc21` (stereo not given), the growth is -21.2% (active).

As to `Nc1c(C(=O)Nc2cccc3ccccc23)sc2nc3c(cc12)CCCCCC3`, the growth was 30.7% (inactive).

As for `COc1c(N2CC3CCCNC3C2)c(F)cc2c(=O)c(C(=O)N/N=C/c3ccc(N(C)C)cc3)cn(C3CC3)c12` (stereo not given), the growth was 79% (inactive).

For the molecule `COc1ccc(/C=N\Nc2nc(SCCC(C)C)nc(-c3ccc(OC)cc3)c2C#N)cc1`, the growth is 35.9% (inactive).

As for `COc1ccc(-c2csc(NC(=O)c3cc(OC)c(OC)c(OC)c3)n2)cc1`, the growth is 86.8% (inactive).

As to `Fc1ccc2c(c1)c(-c1nc(-c3c[nH]c4ncccc34)cs1)cn2CCCN1CCOCC1`, the growth is 18.3% (inactive).

Turning to `COc1ccc(SC2c3cc(OC)c(OC)cc3Oc3nc(N)c(C#N)c(N)c32)cc1` (stereo not given), the growth was -40.7% (active).

Regarding `O=C(Nc1ccccc1)OCC(CN1CCCCC1)OC(=O)Nc1ccccc1` (stereo not given), the growth is 59% (inactive) and 94.1% (inactive).

In the case of `Nc1nc(N)c2c(n1)NC(c1ccc(C(F)(F)F)cc1)CC(c1ccc(Nc3nc(NCCO)nc(Nc4ccc(Cl)cc4)n3)cc1)=N2` (stereo not given), the growth is -84.7% (active).

Regarding `COc1cc(C(F)(F)F)ccc1-c1cc(-c2ccc(F)cc2)n[nH]1`, the growth is 75.6% (inactive).

As for `CN1C(=O)N(C)C2(c3ccccc3)N(CC(=O)Nc3ccccc3O)C(=O)NC12c1ccccc1` (stereo not given), the growth is 104% (inactive).

As to `CC(=O)CSc1ncnc2nc[nH]c12`, the growth is 40.6% (inactive).

Regarding `C(=N\Nc1ncc(-c2cc3cc4c(cc3o2)OCO4)s1)/c1c[nH]c2ccccc12`, the growth was 0.523% (active).

On to `COc1ccc(C(=O)c2ccc(OC)c(OC)c2OC)cc1`, for which the growth is -7.95% (active) and -19% (active).

Turning to `Nc1nc(Nc2ccccc2SSc2ccccc2Nc2nc(N)nc(C(Cl)(Cl)Cl)n2)nc(C(Cl)(Cl)Cl)n1`, the growth was 86.6% (inactive).

Take `CCOC(=O)CCN(CCC(=O)OCC)c1ccccc1`: the growth was 96.6% (inactive).

Consider `CN1CCN(Cc2ccc(C(=O)Nc3cncc(C#Cc4cnc5cccnn45)c3)cc2C(F)(F)F)CC1`, for which the growth was 61.1% (inactive).

On to `CCOC(=O)C(=Cc1ccccc1F)C(=O)OCC`, for which the growth was 76.7% (inactive).

In the case of `Cc1ccc(/C=N/NC(N)=S)s1`, the growth is 101% (inactive).

On to `COc1ccc(Cc2cnc(NC(=O)c3sc4ccccc4c3Cl)s2)cc1`, for which the growth is 23.5% (inactive).

For `Cc1ccc2nc(-c3ccc(C(=O)N/N=C/c4ccc([N+](=O)[O-])cc4)cc3)[nH]c2c1`, the growth is 113% (inactive).

In the case of `N#Cc1ncc(-c2ccc(C(F)(F)F)cc2)c(NC2CCCCCC2)n1`, the growth was -8.28% (active).

As to `CCOC(=O)c1c(O)cc(-c2ccccc2)cc1-c1sc(N(C)Cc2ccccc2)nc1Cl`, the growth is 111% (inactive).

Turning to `c1ccc2c(CC3=NCCN3)cccc2c1`, the growth was 92.3% (inactive) and 101% (inactive).

On to `OC(c1ccccc1)C(NC(Cc1ccccc1)c1ccccc1)c1ccccc1` (stereo not given), for which the growth was 89.3% (inactive).

Consider `COc1ccc(S(=O)(=O)NCCCNc2nccc(-c3cn(C(C)(C)C)nc3-c3ccc(Cl)c(OC)c3)n2)cc1`, for which the growth is 76.8% (inactive).

As to `COc1ccc(/C=C2\COc3ccc(O)cc3C2=O)cc1`, the growth was 85.7% (inactive).

Consider `CCOc1ncc([N+](=O)[O-])c(OCC)n1`, for which the growth was 115% (inactive).

As to `OC(c1cc2cc(Cl)ccc2c2cc(C(F)(F)F)ccc12)C1CCCCN1` (stereo not given), the growth is -82.2% (active).

In the case of `COc1nc2ccccc2cc1-c1nc2c(cnn2-c2ccccc2)c(=O)[nH]1`, the growth is 35.9% (inactive).

On to `O=CN/N=C/c1ccc(Cl)c([N+](=O)[O-])c1`, for which the growth was -11.6% (active).

As to `CCCCCCCCCCNC(=O)CCl`, the growth is 67.8% (inactive).

Turning to `COC(=O)Nc1ccc2ccc3c(NC(=O)OC)ccc4ccc1c2c43` (tested in a mixture with another compound), the growth is 40.9% (inactive).

Regarding `CCC1C(=O)COC1=O` (stereo not given), the growth is 103% (inactive).
